From PubChem BioAssay (NCATS)
Inconclusive results are not listed. Entries that show only a call come without a potency. Calls of active or inactive are those of the source. Calls come from the whole dose curve; as a rule, active = well fitted curve in the direction sought with a large enough effect; inconclusive = small, poorly fitted or top-dose-only effect, or another doubt; inactive = no such curve, though single readings can be large; an effect the other way counts as inactive or inconclusive.

Legend:
[1] = Cellular Toxicity (caspase-3) Renal Proximal Tubule (AID 667);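 note: cells exposed to compound for 16 hours at 37 °C before detection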
Procedure, shortened: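 AC50 derived by standard Hill fit of concentration-response data, normalized between DMSO basal and 10 uM staurosporine as 100% stimulation. Cells: primary rat kidney proximal tubule, 16 h treatment at 37 °C.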

[2] = target: Cytochrome P450 3A4 (Homo sapiens) (UniProt P08684); assay: qHTS Assay for Inhibitors and Substrates of Cytochrome P450 3A4 (AID 884); note: nearly all actives have a fitted effect of over 50% in size; note: potency is the fitted concentration of half-maximal effect
Procedure, shortened: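 20 nM human CYP3A4 with 25 uM Luciferin-PPXE (at KM) in 200 mM KPO4, preincubated 10 min with compound; NADPH regeneration started a 60 min RT reaction. Luciferin detected by luminescence, normalized to 57 uM ketoconazole as full inhibition.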

[3] = target: Guanine nucleotide-binding protein G(i) subunit alpha-1 (Homo sapiens) (UniProt P63096); assay: qHTS Assay for Inhibitors of RGS12 GoLoco Motif Activity (Green Fluorophore) (AID 879);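 note: negative values mean loss of peptide binding seen as reduced polarization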
Procedure, shortened: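 Fluorescence polarization assay: 50 nM Gαi1 with 10 nM FITC-labeled RGS12 GoLoco peptide in 10 mM Tris pH 7.5, 150 mM NaCl, 0.1 mM GDP, 0.05% NP40, 10 min at room temperature with compound.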

[4] = target: Cytochrome P450 2C9 (Homo sapiens) (UniProt P11712); assay: qHTS Assay for Inhibitors and Substrates of Cytochrome P450 2C9 (AID 883); note: nearly all actives have a fitted effect of over 60% in size
Procedure, shortened: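 CYP2C9 deoxyluciferin hydroxylation, 37C, 60 min with NADPH regeneration; 10nM enzyme, 100uM Luciferin-H (KM). Glo detection reagent stopped reaction; luminescence normalized to sulphaphenazole (57uM) full inhibition.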

[5] = target: Cytochrome P450 3A4 (Homo sapiens) (UniProt P08684); assay: qHTS Assay for Activators of Cytochrome P450 3A4 (AID 885); note: nearly all actives have a fitted effect of over 65% in size
Procedure, shortened: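 Quantitative HTS format: compounds preincubated with 20nM human CYP3A4 and Luciferin-PPXE substrate at KM, reaction started by NADPH regeneration, stopped after 60 min, luciferase luminescence read 20 min later.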

[6] = target: Cytochrome P450 2D6 (Homo sapiens) (UniProt P10635); assay: qHTS Assay for Inhibitors and Substrates of Cytochrome P450 2D6 (AID 891);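 note: luciferin methyl ether substrate demethylated by CYP2D6 with NADPH regeneration; nearly all actives have a fitted effect of over 60% in size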
Procedure, shortened: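 Human CYP2D6 (5 nM) with 30 uM Luciferin-ME EGE (at Km) in 100 mM KPO4, compound preincubated 10 min, then NADPH regeneration system for 60 min at room temperature. Luciferin read by luminescence; normalized to 1.43 uM quinidine.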

[7] = target: Cytochrome P450 2C19 (Homo sapiens) (UniProt P33261); assay: qHTS Assay for Inhibitors and Substrates of Cytochrome P450 2C19 (AID 899); note: nearly all actives have a fitted effect of over 60% in size
Procedure, shortened: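 In 50mM KPO4, the reaction held 5nM enzyme and KM-level (10uM) Luciferin-H EGE; it ran 60 min at 37C after NADPH regeneration and a 10 min compound preincubation. Luminescence values were scaled to 57uM ketoconazole as complete inhibition.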

[8] = Confirmation and Secondary Assay for Modulators of Hemoglobin Beta Chain Splicing at IVS2 654 locus (AID 910);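 note: per-well total GFP intensity by laser scanning cytometry after 2-day treatment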
Procedure, shortened: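 HeLa cells stably carrying EGFP interrupted by mutant beta-globin IVS2-654 intron (CMV-driven) were treated with compound for 2 days at 37C; corrected splicing was scored as total peak GFP intensity per well (488 nm excitation, 500-520 nm emission).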

Cytochrome P450 3A4 (Homo sapiens), sequence (P08684 whole entry, looked up): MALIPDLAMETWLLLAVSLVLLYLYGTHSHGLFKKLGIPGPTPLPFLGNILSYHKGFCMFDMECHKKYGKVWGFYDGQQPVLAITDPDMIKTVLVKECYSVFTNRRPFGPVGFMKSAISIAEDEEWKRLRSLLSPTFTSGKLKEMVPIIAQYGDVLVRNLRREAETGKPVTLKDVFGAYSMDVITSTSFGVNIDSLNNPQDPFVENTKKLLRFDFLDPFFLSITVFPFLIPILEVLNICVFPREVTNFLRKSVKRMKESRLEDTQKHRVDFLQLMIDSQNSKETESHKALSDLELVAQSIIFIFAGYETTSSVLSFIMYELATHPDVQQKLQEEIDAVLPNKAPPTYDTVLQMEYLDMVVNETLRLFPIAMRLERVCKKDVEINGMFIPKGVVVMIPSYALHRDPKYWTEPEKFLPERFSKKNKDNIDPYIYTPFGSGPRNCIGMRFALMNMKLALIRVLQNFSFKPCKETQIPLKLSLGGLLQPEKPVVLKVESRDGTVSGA
Guanine nucleotide-binding protein G(i) subunit alpha-1 (Homo sapiens), sequence (P63096 whole entry, looked up): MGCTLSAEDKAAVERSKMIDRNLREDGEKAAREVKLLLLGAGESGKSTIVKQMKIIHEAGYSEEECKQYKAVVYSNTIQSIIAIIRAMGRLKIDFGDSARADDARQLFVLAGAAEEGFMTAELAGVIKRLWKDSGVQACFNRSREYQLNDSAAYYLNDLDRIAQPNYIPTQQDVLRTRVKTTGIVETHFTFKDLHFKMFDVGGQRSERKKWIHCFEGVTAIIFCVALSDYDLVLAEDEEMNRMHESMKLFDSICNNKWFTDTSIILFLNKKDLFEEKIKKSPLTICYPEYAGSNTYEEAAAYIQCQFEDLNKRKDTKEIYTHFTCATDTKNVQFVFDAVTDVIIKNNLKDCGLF
Cytochrome P450 2C9 (Homo sapiens), sequence (P11712 whole entry, looked up): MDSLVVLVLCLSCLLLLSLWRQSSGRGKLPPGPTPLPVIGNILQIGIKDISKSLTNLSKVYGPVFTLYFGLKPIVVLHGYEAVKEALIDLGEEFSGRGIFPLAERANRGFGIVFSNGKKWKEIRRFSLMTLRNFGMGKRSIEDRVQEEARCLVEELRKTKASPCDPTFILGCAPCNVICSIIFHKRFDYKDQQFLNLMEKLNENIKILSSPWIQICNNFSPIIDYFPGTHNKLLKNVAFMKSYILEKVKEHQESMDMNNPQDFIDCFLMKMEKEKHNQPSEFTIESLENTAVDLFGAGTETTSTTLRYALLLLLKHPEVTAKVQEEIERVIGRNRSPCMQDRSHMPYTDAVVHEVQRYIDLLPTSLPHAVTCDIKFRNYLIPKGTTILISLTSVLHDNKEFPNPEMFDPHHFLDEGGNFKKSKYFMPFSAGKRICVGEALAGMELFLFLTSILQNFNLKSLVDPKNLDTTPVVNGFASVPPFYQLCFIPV
Cytochrome P450 2C19 (Homo sapiens), sequence (P33261 whole entry, looked up): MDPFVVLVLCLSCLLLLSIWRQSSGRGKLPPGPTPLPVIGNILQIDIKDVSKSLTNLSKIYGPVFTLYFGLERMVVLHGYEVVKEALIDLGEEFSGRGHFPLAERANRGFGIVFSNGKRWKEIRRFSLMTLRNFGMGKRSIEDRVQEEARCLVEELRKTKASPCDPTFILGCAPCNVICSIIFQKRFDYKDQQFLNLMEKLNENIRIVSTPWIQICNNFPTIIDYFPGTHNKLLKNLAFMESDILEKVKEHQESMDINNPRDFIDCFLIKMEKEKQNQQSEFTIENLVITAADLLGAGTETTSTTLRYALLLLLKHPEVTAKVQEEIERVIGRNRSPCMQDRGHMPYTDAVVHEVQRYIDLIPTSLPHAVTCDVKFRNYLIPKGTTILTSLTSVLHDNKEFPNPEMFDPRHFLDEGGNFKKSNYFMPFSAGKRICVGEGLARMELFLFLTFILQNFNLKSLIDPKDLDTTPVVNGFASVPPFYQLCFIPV
Cytochrome P450 2D6 (Homo sapiens), sequence (P10635 whole entry, looked up): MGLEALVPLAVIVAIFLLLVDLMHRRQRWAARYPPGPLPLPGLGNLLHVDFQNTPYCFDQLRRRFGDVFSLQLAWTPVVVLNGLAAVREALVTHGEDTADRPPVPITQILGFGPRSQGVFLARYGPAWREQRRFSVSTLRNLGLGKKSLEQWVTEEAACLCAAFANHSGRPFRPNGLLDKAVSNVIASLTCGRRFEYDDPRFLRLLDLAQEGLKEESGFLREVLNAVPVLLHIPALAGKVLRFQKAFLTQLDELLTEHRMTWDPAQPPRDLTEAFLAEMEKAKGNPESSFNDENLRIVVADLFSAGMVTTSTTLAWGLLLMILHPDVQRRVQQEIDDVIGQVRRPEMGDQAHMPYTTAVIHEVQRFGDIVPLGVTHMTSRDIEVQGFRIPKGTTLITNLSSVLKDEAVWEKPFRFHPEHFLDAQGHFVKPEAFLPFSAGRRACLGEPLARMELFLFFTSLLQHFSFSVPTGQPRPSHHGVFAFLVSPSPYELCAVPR

## O=C(O)COc1ccccc1
[1]
  outcome: inactive
[2]
  Potency: inactive

## CCCCc1ccc(C(=O)O)nc1
[3]
  outcome: inactive
[4]
  Potency: inactive
[2]
  Potency: inactive
[5]
  outcome: inactive
[6]
  Potency: inactive
[7]
  Potency: inactive

## CN(C)NC(=O)CCC(=O)O
[1]
  outcome: inactive
[2]
  Potency: inactive

## COc1ccc(C(c2ccc(OC)cc2)C(Cl)(Cl)Cl)cc1
[1]
  outcome: inactive
[2]
  Potency: inactive
[8]
  Potency: inactive

## CNCCc1ccc(O)c(O)c1
[3]
  outcome: inactive

## Nc1ccc(Sc2ccc(N)cc2)cc1
[1]
  outcome: inactive

## O=[N+]([O-])c1cc([N+](=O)[O-])c2ccccc2c1
[1]
  outcome: inactive
[2]
  Potency: inactive

## COC(C)(C)CCCC(C)C/C=C/C(C)=C/C(=O)OC(C)C (stereo not drawn)
[1]
  outcome: inactive
[5]
  outcome: inactive
[8]
  Potency: inactive

## Nc1ccc(Cl)cc1
[1]
  outcome: inactive
[2]
  Potency: inactive

## O=[N+]([O-])c1c2ccccc2cc2ccccc12
[1]
  outcome: inactive
[5]
  outcome: inactive

## C#CCOC(=O)C1=CCCN(C)C1
[3]
  outcome: inactive

## S=C(NC1CCCCC1)N1CCC(c2cnc[nH]2)CC1
[3]
  outcome: inactive

## Cc1c(C(=O)c2cccc3ccccc23)c2cccc3c2n1[C@H](CN1CCOCC1)CO3
[3]
  outcome: inactive

## Cc1nccc2c1[nH]c1ccccc12
[3]
  outcome: inactive
[4]
  Potency: inactive
[2]
  Potency: 3.98 µM (active)
[5]
  outcome: inactive
[7]
  Potency: inactive
[8]
  Potency: inactive

## CC(C)(O)C(=O)Nc1ccc([N+](=O)[O-])c(C(F)(F)F)c1
[1]
  outcome: inactive
[5]
  outcome: inactive

## CCCN1CCC[C@H](c2cccc(O)c2)C1
[3]
  outcome: inactive

## CCCCC(CC)COC(=O)c1ccccc1C(=O)OCC(CC)CCCC (stereo not drawn)
[1]
  outcome: inactive

## C1CCC(NC2CCCCC2)CC1
[1]
  outcome: inactive
[2]
  Potency: inactive

## CCCCOC(=O)c1ccccc1C(=O)OCc1ccccc1
[1]
  outcome: inactive
[5]
  outcome: inactive

## CCCCCCCCc1ccc(O)cc1
[1]
  outcome: inactive
[2]
  Potency: inactive
